Screens from PubChem.
Sampled rows, rich in hits. Any-hit rate of the full collection: about 3.5%.
GPR151 activ – activates the human receptor GPR151; PathHunter beta-arrestin GPR151 cells, luminescence; activation, % at 11.2 µM; 650,000 tested, 1% active; AID 1508602; in the data active means activation above about 4.9%;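 further: 0% = median of compound wells and 100% = cells with positive control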
FBW7 activator – activators of human E3 ligase FBW7. Q969H0. AlphaScreen FBW7–phospho-cyclin E peptide binding, activator screen. AID 1259310. 650,000 tested, 0.13% active. normalized activity (activation), % at 26.1 µM; in the data active means normalized activity above about 1.9%;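 further: purified mutant Fbw7 with reduced substrate affinity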
TEAD-YAP block – TEAD-YAP interaction inhibition | HEK-TIYL cells, TEAD-Gal4/YAP UAS-luciferase luminescence | inhibition, % at 9.12 µM | 640,000 tested, 1.4% active | AID 1259422; in the data active means inhibition above about 32%;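 further: 0% = median of test compound wells and 100% = reference inhibitor wells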
MITF primary – inhibitors of human MITF | O75030 | 650,000 tested, 0.91% active | inhibition, % at 2.6 µM | AID 1259374 | AlphaScreen MITF homodimerization, bead proximity signal; in the data active means inhibition above about 50%;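 further: 0% = vehicle wells with protein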
Target sequence (O75030 whole entry, looked up): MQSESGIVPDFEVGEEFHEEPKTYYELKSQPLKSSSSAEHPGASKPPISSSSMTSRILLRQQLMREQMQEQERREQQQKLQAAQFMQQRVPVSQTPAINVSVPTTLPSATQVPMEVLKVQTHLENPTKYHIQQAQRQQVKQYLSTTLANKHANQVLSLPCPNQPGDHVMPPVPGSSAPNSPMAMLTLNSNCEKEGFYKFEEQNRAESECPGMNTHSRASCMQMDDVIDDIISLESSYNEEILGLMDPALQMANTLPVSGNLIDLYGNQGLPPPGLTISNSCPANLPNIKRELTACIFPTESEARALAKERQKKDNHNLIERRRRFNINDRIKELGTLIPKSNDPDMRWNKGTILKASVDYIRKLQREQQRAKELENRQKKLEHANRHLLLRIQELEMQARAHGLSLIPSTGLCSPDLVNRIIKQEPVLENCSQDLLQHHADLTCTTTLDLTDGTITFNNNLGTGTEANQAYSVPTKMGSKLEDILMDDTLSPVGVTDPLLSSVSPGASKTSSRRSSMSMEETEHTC
MITF confirm – human MITF inhibition, confirmation | AlphaScreen MITF homodimerization, biotin/His-MITF beads | 4,700 tested, 16% active | inhibition, % at 2.6 µM | shares compounds with MITF primary;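 active means inhibition above a cutoff derived from the DMSO control wells, cut at about 28% in these data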;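 further: 0% = MITF dimer wells with DMSO only; inhibitors lower the bead chemiluminescence by keeping MITF from dimerizing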
AS interf DR – AlphaScreen optical interference, dose response counter-screen; shares compounds with MITF primary; AlphaScreen optical interference counterscreen, cell-free; IC50, µM; 480 tested, 6% active; call rule not given here
AS interf ctr – counter-screen: compounds optically interfering with AlphaScreen; shares compounds with MITF primary; LysRS AlphaScreen counterscreen, signal interference, triplicate; inhibition, % at 2.6 µM; 4,700 tested, 7.6% active;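 active means inhibition above a cutoff derived from the DMSO control wells, cut at about 30% in these data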
The depositor's hits bear a star.

Results for O=C(CNCc1ccccc1F)Nc1ccccc1N1CCOCC1 ?
GPR151 activ: -1; FBW7 activator: 0; TEAD-YAP block: -12; MITF primary: 74*; MITF confirm: 12; AS interf ctr: 21

How did COc1cc(C2NC(=O)NC(C)=C2C(=O)OCCSC)cc(OC)c1OC (configuration not stated) do in these assays?
GPR151 activ: 1; FBW7 activator: 0; TEAD-YAP block: 14; MITF primary: -7

Results for CCCS(=O)(=O)N1CCN(Cc2ccccc2OCC)CC1 ?
GPR151 activ: -1; FBW7 activator: 0; TEAD-YAP block: 7; MITF primary: 74*; MITF confirm: 2; AS interf ctr: 11

What do the screens show for `COCCCNC(=O)c1ccc(C)c(Cl)c1`?
GPR151 activ: 1; FBW7 activator: 1; TEAD-YAP block: -2; MITF primary: 11

What do the screens show for `Cc1cc(C=C2C(=O)c3ccccc3C2=O)c(C)n1-c1ccc(S(N)(=O)=O)cc1`?
GPR151 activ: 1; FBW7 activator: 0; TEAD-YAP block: 6; MITF primary: -6

What do the screens show for `Cc1cccc(N2CCN(S(=O)(=O)c3ccc4c(c3)C(C)(C)C(=O)N4C)CC2)c1C`?
GPR151 activ: 0; FBW7 activator: 0; TEAD-YAP block: 5; MITF primary: 32

What do the screens show for `COC(=O)c1ccc(C(=O)OC)c(NS(=O)(=O)c2cc(Cl)ccc2Cl)c1`?
GPR151 activ: 1; FBW7 activator: 0; TEAD-YAP block: 1; MITF primary: -14

Results for CCN1CCCC1CNCc1csc(-c2ccc(Cl)cc2)n1 (configuration not stated) ?
GPR151 activ: 0; FBW7 activator: 0; TEAD-YAP block: -10; MITF primary: 57*; MITF confirm: -2; AS interf ctr: 5

What do the screens show for `COc1ccc(CCNc2cc(N3CCCC3)ccc2[N+](=O)[O-])cc1OC`?
GPR151 activ: -1; FBW7 activator: 0; TEAD-YAP block: -5; MITF primary: 3

How did O=C(Cc1ccccc1)N1CCC(N2CCN(Cc3ccccc3)CC2)CC1 do in these assays?
GPR151 activ: 1; FBW7 activator: 0; TEAD-YAP block: 6; MITF primary: 66*; MITF confirm: 2; AS interf ctr: 9

What do the screens show for `O=C1OC(c2ccccc2Br)=N/C1=C\c1ccc(Br)cc1`?
GPR151 activ: 0; FBW7 activator: 0; TEAD-YAP block: -4; MITF primary: 3

Results for CC1CCCC(N2CCN(Cc3ccccn3)CC2)C1 (configuration not stated) ?
GPR151 activ: -1; FBW7 activator: 0; TEAD-YAP block: -5; MITF primary: 72*; MITF confirm: 5; AS interf ctr: 16

What do the screens show for `Cc1cc(OCCN2CCNCC2)cc(C(C)C)c1`?
GPR151 activ: 2; FBW7 activator: 0; TEAD-YAP block: -3; MITF primary: 66*; MITF confirm: -2; AS interf ctr: 20

How did CCCS(=O)(=O)N1CCN(Cc2ccccc2F)CC1 do in these assays?
GPR151 activ: 0; FBW7 activator: 0; TEAD-YAP block: 6; MITF primary: 57*; MITF confirm: 0; AS interf ctr: -4

How did CC1CCN(C2CCN(Cc3cccc([N+](=O)[O-])c3)CC2)CC1 do in these assays?
GPR151 activ: 0; FBW7 activator: 0; TEAD-YAP block: -7; MITF primary: 18

What do the screens show for `CN1C(=O)N(C)C(c2ccccc2Cl)C2=C1CC(C)(C)CC2=O` (configuration not stated)?
GPR151 activ: 1; FBW7 activator: 0; TEAD-YAP block: -1; MITF primary: 1

How did Cc1ccc(NS(=O)(=O)c2cccc(C(=O)NNC(=O)NC3CCCCC3)c2)c(C)c1 do in these assays?
GPR151 activ: 2; FBW7 activator: 0; TEAD-YAP block: -1; MITF primary: 71*; MITF confirm: 4; AS interf ctr: 13

Results for CC1(C)CC(=O)C2=C(C1)N(c1ccc(Br)cc1)C(N)=C(C#N)C2c1ccc(C(C)(C)C)s1 (configuration not stated) ?
GPR151 activ: -2; FBW7 activator: 0; TEAD-YAP block: -5; MITF primary: 52*; MITF confirm: 16; AS interf ctr: 0

What do the screens show for `N#Cc1ccc(-c2ccc(F)cc2)nc1SCC(=O)NC1CC1`?
GPR151 activ: 1; FBW7 activator: 0; TEAD-YAP block: 5; MITF primary: 52*; MITF confirm: -3; AS interf ctr: 3

Results for Cc1ccc(C(=O)N/C(=C/c2ccc(Cl)cc2)C(=O)O)cc1 ?
GPR151 activ: -2; FBW7 activator: 0; TEAD-YAP block: 5; MITF primary: 15

Results for COc1ccccc1N1CCN(C(=O)CCn2c(=S)[nH]c3ccccc3c2=O)CC1 ?
GPR151 activ: -1; FBW7 activator: 0; TEAD-YAP block: -1; MITF primary: 1

What do the screens show for `CCOC(=O)CC1COCCN1Cc1c(C(=O)N2CCCCCCC2)nc2sccn12` (configuration not stated)?
GPR151 activ: 3; FBW7 activator: 0; TEAD-YAP block: -11; MITF primary: 8

Results for Cc1ccc(NC(=O)/C(=C\c2ccco2)NC(=O)c2ccccc2Cl)cc1 ?
GPR151 activ: 0; FBW7 activator: 0; TEAD-YAP block: 1; MITF primary: 0

Results for CCOc1ccccc1OCCCNC(C)(C)C ?
GPR151 activ: 2; FBW7 activator: 0; TEAD-YAP block: -4; MITF primary: 30

How did CCN1CCN(CCOc2ccc(F)cc2)CC1 do in these assays?
GPR151 activ: 3; FBW7 activator: 0; TEAD-YAP block: 9; MITF primary: 81*; MITF confirm: 10; AS interf ctr: 18

What do the screens show for `COCc1cc(C)nc2sc(C(=O)Nc3cccc4ccccc34)c(N)c12`?
GPR151 activ: 1; FBW7 activator: 0; TEAD-YAP block: -4; MITF primary: -16

How did CCn1c2ccccc2c2cc(CN3CCN(Cc4ccccc4[N+](=O)[O-])CC3)ccc21 do in these assays?
GPR151 activ: -1; FBW7 activator: 0; TEAD-YAP block: -8; MITF primary: 65*; MITF confirm: 0; AS interf ctr: -6

How did CC(=O)N(Cc1cc2ccc(C)c(C)c2[nH]c1=O)CC1CCCO1 (configuration not stated) do in these assays?
GPR151 activ: 0; FBW7 activator: 0; TEAD-YAP block: 4; MITF primary: 9

How did CCOc1cc(C=C2C(=O)NC(=O)NC2=O)ccc1OC do in these assays?
GPR151 activ: -2; FBW7 activator: 0; TEAD-YAP block: 14; MITF primary: 12
